Drawing on publication PMC8384837, “Expanding the binding specificity for RNA recognition by a PUF domain”, this text covers binding signal for 6 sequences.

One assay deals with PUM1 PUF domain R5-RFK (Homo sapiens, UniProt Q14671 828-1176, C1007R;R1008F;Q1011K). The assay is described as follows: yeast three-hybrid, YBZ-1, SC-Leu-His + 0.5 mM 3-AT, 4 days. The conditions noted are these: tags: N-Gal4 AD-HA kept; label: inside an RPR1-promoter hybrid RNA with tandem MS2 sites; ssRNA. In short, it runs like this:
(§1)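 A centromeric plasmid in strain YBZ-1 co-expressed Pumilio-1 PUF domain libraries, randomized at the three base-contacting residues of each repeat, with matching RNA elements; the strain carries a LexA–MS2 coat fusion and a HIS3 reporter. After four days on SC-Leu (input) or SC-Leu-His + 0.5 mM 3-AT (selection), the repeat regions were PCR-amplified and Illumina-sequenced. The interaction score is the log change in variant frequency from input to selection, using log2 and a pseudocount of 1 where absent.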
In the case of “GGCUAGAACUAGUGGAUCCCCCGGCGCCCGGCGGCUCGAGCCCGGGUAAGUGUCAAUAGUCUGCAUGCCGCCGGGCGCCAUGCCUGCAGGUCGACUCUAGAAAACAUG”, the binding signal is 5.3 log2 enrichment (interaction score).

For the sequence “GGCUAGAACUAGUGGAUCCCCCGGCGCCCGGCGGCUCGAGCCCGGGUAAGUGUUAAUAGUCUGCAUGCCGCCGGGCGCCAUGCCUGCAGGUCGACUCUAGAAAACAUG”, the binding signal was 5.38 log2 enrichment (interaction score).

As for “GGCUAGAACUAGUGGAUCCCCCGGCGCCCGGCGGCUCGAGCCCGGGUAAGUGUAAAUAGUCUGCAUGCCGCCGGGCGCCAUGCCUGCAGGUCGACUCUAGAAAACAUG”, the binding signal was 4.34 log2 enrichment (interaction score).

In the next assay the target is PUM1 PUF domain R1-YLR (Homo sapiens, UniProt Q14671 828-1176, S863Y;R864L;Q867R). The description is as above. The conditions noted are these: tags: N-Gal4 AD-HA kept; label: inside an RPR1-promoter hybrid RNA with tandem MS2 sites; ssRNA. In short, it runs like this:
as §1
As for “GGCUAGAACUAGUGGAUCCCCCGGCGCCCGGCGGCUCGAGCCCGGGUAAGUGUAAAUGGUCUGCAUGCCGCCGGGCGCCAUGCCUGCAGGUCGACUCUAGAAAACAUG”, the binding signal was 2.04 log2 enrichment (interaction score).

With “GGCUAGAACUAGUGGAUCCCCCGGCGCCCGGCGGCUCGAGCCCGGGUAAGUGUAAAUCGUCUGCAUGCCGCCGGGCGCCAUGCCUGCAGGUCGACUCUAGAAAACAUG”, the binding signal is 3.95 log2 enrichment (interaction score).

Take “GGCUAGAACUAGUGGAUCCCCCGGCGCCCGGCGGCUCGAGCCCGGGUAAGUGUAAAUUGUCUGCAUGCCGCCGGGCGCCAUGCCUGCAGGUCGACUCUAGAAAACAUG”: the binding signal was 5.29 log2 enrichment (interaction score).
